Experimental findings from PubChem BioAssay (NCI) are described below.

SMILES strings stand for the structures. About 79,000 compounds went through this panel and 15% of them were active in at least one assay; those are over-represented in the sample as a whole. Values without a mark were called inactive. The source made the active and inactive calls. Cut-off read from the data, not from the text of the source: active = growth inhibition above about 70%; inactive = the rest.

The nature of test [1]: NCI Yeast Anticancer Drug Screen. Data for the rad50 strain (AID 155).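 Note: 0% = growth of vehicle-only cultures of the same strain.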 The settings on record: S. cerevisiae rad50 strain growth inhibition; at 50.0 µM; hits give high values. In outline: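 Vehicle-treated cultures provide the reference for the growth inhibition reported for compound-exposed, repair-deficient yeast.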
The nature of test [2]: NCI Yeast Anticancer Drug Screen. Data for the mec2-1 strain (AID 157). As to conditions: S. cerevisiae mec2-1 strain, at 50.0 µM, hits give high values. In outline: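 Readout is yeast growth inhibition, normalised to vehicle-treated controls, in the mec2-1 strain exposed to compound.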
A short description of test [3]: NCI Yeast Anticancer Drug Screen. Data for the sgs1 mgt1 strain (AID 161).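 Note: 0% = growth of cultures given vehicle only.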 As to conditions: S. cerevisiae sgs1 mgt1 strain, at 50.0 µM, hits give high values. In outline: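 Growth of a repair-deficient yeast mutant was monitored after compound treatment and expressed as inhibition relative to vehicle-treated cultures.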
A short description of test [4]: NCI Yeast Anticancer Drug Screen. Data for the cln2 rad14 strain (AID 165).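 Note: 0% = growth equal to vehicle treated cultures.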 As to conditions: S. cerevisiae cln2 rad14 strain, at 50.0 µM, hits give high values. Put shortly: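 Relative to vehicle controls, growth inhibition of compound-treated cln2 rad14 yeast was recorded.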
The nature of test [5]: NCI Yeast Anticancer Drug Screen. Data for the bub3 strain (AID 167). As to conditions: S. cerevisiae bub3 mutant strain, at 50.0 µM, hits give high values. In outline:
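Mutant yeast screening strain plus compound; vehicle-treated cultures serve as the 0% inhibition reference.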

A short description of test [6]: NCI Yeast Anticancer Drug Screen. Data for the mlh1 rad18 strain (AID 175). The settings on record: S. cerevisiae mlh1 rad18 strain growth inhibition; at 50.0 µM; hits give high values. Put shortly:
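Test agents were incubated with a yeast strain of defined genotype (DNA damage repair defect). Inhibition of growth was derived by comparison with vehicle-exposed cultures.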

In the case of `Nc1ncnc(Nc2ccccc2)n1`, the growth inhibition in test [1] is -6.05%; in test [2] it was -28.1%; in test [3], -4.1%; in test [4], 15.1%; in test [5], -5.8%; in test [6], 7.1%.

`CN1CCCN(C(c2ccccc2)c2ccc(Cl)cc2)CC1` (stereo unspecified): the growth inhibition is 3.9% in test [1]; -16.9% in test [2]; 1.95% in test [3]; 19.9% in test [4]; 27.6% in test [5]; 10.5% in test [6].

On to `O=[N+]([O-])c1ccc(-c2nc(N(CCO)CCO)c3ccccc3n2)o1`, for which the growth inhibition in test [1] is 41.8%; in test [2] it was 69.8%; in test [3], 88.8% (active); in test [4], 72.5% (active); in test [5], 25.1%; in test [6], 66.8%.

As for `Ic1cccs1`, the growth inhibition in test [1] is 34.9%; in test [2], -3.05%; in test [3], 6.65%; in test [4] it was -6.75%; in test [5] it was -4.3%; in test [6] it was 11.8%.

Regarding `CCN(Cc1ccc(Cl)c(Cl)c1)c1ccc2nc(N)nc(N)c2c1C`, the growth inhibition in test [1] was 40%; in test [2], 84.6% (active); in test [3], 50.9%; in test [4] it was 40.3%; in test [5] it was 6.15%; in test [6], 29.9%.

Turning to `Nc1ccc2c(c1)Cc1cc(N)c(N)cc1-2`, the growth inhibition in test [1] is 10.8%; in test [2] it was -7.75%; in test [3] it was 10.9%; in test [4] it was -18.7%; in test [5] it was -3.8%; in test [6], 5.8%.

As for `Cc1cccnc1NC1OC(=O)c2ccccc21` (stereo unspecified), the growth inhibition in test [1] was -22.1%; in test [2], -4.4%; in test [3], -16.6%; in test [4], 2.05%; in test [5] it was -9.25%; in test [6], -9.65%.

`CC(C)NC(=O)OCc1c(COC(=O)NC(C)C)c(-c2ccc(Cl)cc2)n2c1CCC2`: the growth inhibition was -29.6% in test [1]; -23.7% in test [2]; -26.1% in test [3]; 9.25% in test [4]; -6.75% in test [5]; -24.4% in test [6].

As to `CC(c1ccccc1)N1C(=O)CSC1=S` (stereo unspecified), the growth inhibition in test [1] was 37.1%; in test [2] it was 30.5%; in test [3] it was 22.8%; in test [4], 35.8%; in test [5], 53.6%; in test [6], 52.1%.

For `CCOC(=O)C1(N)CCCCC1`, the growth inhibition in test [1] is 10.3%; in test [2] it was 0.45%; in test [3], 11.1%; in test [4], -9.85%; in test [5] it was 13%; in test [6], 11.8%.

`Cn1c(=O)c2[nH]c(CC(=O)O)nc2n(C)c1=O`: the growth inhibition in test [1] was 29.5%; in test [2], 11%; in test [3] it was 33.8%; in test [4] it was 22.8%; in test [5], 0.85%; in test [6] it was 24.1%.

As for `Cc1cc2c(C(C)C)c(O)c(O)c(C=Nc3ccccc3[N+](=O)[O-])c2c(O)c1-c1c(C)cc2c(C(C)C)c(O)c(O)c(C=Nc3ccccc3[N+](=O)[O-])c2c1O`, the growth inhibition is -13.9% in test [1]; -19.6% in test [2]; -19.6% in test [3]; -21.8% in test [4]; -17.4% in test [5]; -2.3% in test [6].

For `Clc1ccc(-c2noc(/C=C\c3ccccc3)n2)cc1`, the growth inhibition in test [1] is 12.7%; in test [2] it was -20.1%; in test [3], 4.8%; in test [4] it was 12.1%; in test [5] it was 8.7%; in test [6] it was 7.45%.

Consider `CCN(CC)c1ccc2nc3ccc(N=Nc4ccc(N(C)C)cc4)cc3[n+](-c3ccccc3)c2c1`, for which the growth inhibition in test [1] was 42.5%; in test [2] it was 52.5%; in test [3] it was 57.7%; in test [4], 54.9%; in test [5], 39.5%; in test [6], 38.9%.

Take `Nc1ccn(C2CC(N)C(CO)O2)c(=O)n1` (stereo unspecified): the growth inhibition in test [1] was 16.1%; in test [2], 7.15%; in test [3], 9.25%; in test [4], 19.8%; in test [5] it was 6.9%; in test [6], 32.4%.

In the case of `CCOC(=O)CNC(=O)Sc1ccc(C(C)(C)C)cc1`, the growth inhibition in test [1] was 88.2% (active); in test [2] it was 88.2% (active); in test [3], 84.2% (active); in test [4], 70.2% (active); in test [5], 76.7% (active); in test [6], 61.8%.

Take `CCCCCCCCNC(=O)C(C)C`: the growth inhibition in test [1] is -13.9%; in test [2], 30.1%; in test [3] it was -2.15%; in test [4], -42.1%; in test [5], -18.6%; in test [6], -11.9%.

With `CCOC(=O)c1ccc(NC(C)=O)o1`, the growth inhibition in test [1] was -10.3%; in test [2], 11.3%; in test [3], -3.35%; in test [4], -23.1%; in test [5], -5.35%; in test [6], 11.1%.

As for `Nc1nnc2cc(F)ccc2n1`, the growth inhibition in test [1] was -18%; in test [2] it was -9.75%; in test [3], -5.9%; in test [4], 21.8%; in test [5], 11.7%; in test [6], -12.2%.

With `CCCCOC(=O)c1ccccc1O`, the growth inhibition in test [1] is 9.35%; in test [2], -0.8%; in test [3], -13.8%; in test [4] it was -3.05%; in test [5], 0.85%; in test [6], 20.5%.

For the molecule `O=C1Nc2ccccc2/C1=C\c1ccccc1O`, the growth inhibition is 25.2% in test [1]; -1.75% in test [2]; 12.2% in test [3]; 6.8% in test [4]; 17.4% in test [5]; 23.4% in test [6].
